Data taken from the supplement of paper PMC6555819.

What was measured:
Assay in all cases: PBM binding z-score (relative to random genomic background probes); higher = stronger binding; sequences stand for … in GC…GCGATTGACAGCGTAGAATGAAGG
[1] = tested on: FXR:RXRa (NR concentration 270 nM, RXRa partner concentration 90 nM)
Summary of the method: (§1)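 Each nuclear receptor dimer, without ligand, was incubated for 1 h on custom Agilent 4×180K protein-binding microarrays. Binding was detected with antibodies against each partner (one per run), and scanned fluorescence was regression-normalized. The binding z-scores are referenced to random human genomic background probes.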

[2] = tested on: LXRa:RXRa (NR concentration 270 nM, RXRa partner concentration 90 nM)
Summary of the method: as §1

[3] = tested on: LXRa homodimer (NR concentration 270 nM)
Summary of the method: as §1

[4] = tested on: LXRb:RXRa (NR concentration 270 nM, RXRa partner concentration 90 nM)
Summary of the method: as §1

[5] = tested on: LXRb homodimer (NR concentration 270 nM)
Summary of the method: as §1

[6] = tested on: PPARa:RXRa (NR concentration 270 nM, RXRa partner concentration 90 nM)
Summary of the method: as §1

[7] = tested on: PPARg:RXRa (NR concentration 180 nM, RXRa partner concentration 90 nM)
Summary of the method: as §1

[8] = tested on: PPARg:RXRa 270nM:90nM, anti-RXR (NR concentration 270 nM, RXRa partner concentration 90 nM)
Summary of the method: as §1

[9] = tested on: PPARg:RXRa 30nM:10nM, anti-RXR (NR concentration 30 nM, RXRa partner concentration 10 nM)
Summary of the method: as §1

[10] = tested on: PPARg:RXRa 90nM:30nM, anti-RXR (NR concentration 90 nM, RXRa partner concentration 30 nM)
Summary of the method: as §1

Sequence | PBM binding z-score [1] | PBM binding z-score [2] | PBM binding z-score [3] | PBM binding z-score [4] | PBM binding z-score [5] | PBM binding z-score [6] | PBM binding z-score [7] | PBM binding z-score [8] | PBM binding z-score [9] | PBM binding z-score [10]
ACTCGGAGGACAAAGGTCACAGCTACGCCAGTGA | 5.25 | 5.76 | 3.07 | 4.75 | 0.774 | 5.97 | 9.11 | 7.86 | 6.87 | 8.74
CGTCAAAGTTCAAGTTAACGTAACAGAAAGCAGC | 7.26 | 6.56 | 4.75 | 4.33 | 2.63 | 5.3 | 5.08 | 5.71 | 2.68 | 4.8
ACAGACAGGTGAGTGAAGGTCACTCAGCTGGACG | 2.41 | 2.98 | 0.517 | 1.82 | -0.302 | 2.61 | 1.51 | 1.98 | 0.232 | 1.46
CAAACTAGGTCAAAGGTCAAAGTTGAGCCAACCA | 8.49 | 7.15 | 5.63 | 7.42 | 3.19 | 7.85 | 14 | 11.5 | 12.5 | 13.5
CGAACTAGATCACCAGGACAGTGAAGAGGTTGGA | -0.196 | -0.468 | -0.072 | -0.702 | -0.495 | -0.082 | 0.66 | -0.0755 | -0.0214 | -0.286
AGTCAAAGTTGATCTAGGTAACGTAAGATATGCT | -0.0957 | -0.391 | -0.431 | -0.102 | -0.616 | 0.713 | 1.39 | 1.2 | 0.421 | 0.958
ATAGGTAGGTTAGGGTCATTCAGAAAGTAGGGAA | 5.28 | 4.39 | 2.09 | 4.8 | 2.83 | 5.26 | 5.56 | 4.89 | 2.63 | 4.2
TAGCCTAGGTCATTGGGCTAGTATAGTACGCATC | 4.29 | 3.19 | 0.404 | 1.81 | -0.386 | 3.63 | 2.59 | 3.08 | 0.744 | 1.97
ATACGTAGGTTACATCCGGGTCATTCAGGCTATG | 2.32 | 4.39 | 1.12 | 2.83 | 0.366 | 3.03 | 1.57 | 1.54 | 0.526 | 1.13
GCTGCTAGGTAAGGTTGGTCAGCTAACGGGTACG | -0.225 | -0.495 | -0.455 | -0.746 | -0.795 | -0.411 | -0.199 | -0.51 | -0.761 | -0.734
CGAACTAGGTCACTAGGACAGTGAAGAGGTTGGA | 2.63 | 1.57 | -0.199 | 0.869 | -0.496 | 4.78 | 8.29 | 6.68 | 3.9 | 6.28
AGTCAGAGTTCATCTAGGTAACGTAAGATATGCT | 6.74 | 5.36 | 4.78 | 3.63 | 1.48 | 4.64 | 4.23 | 4.21 | 1.67 | 3.42
CCCCGGAGGACAGAAGGTCAGAGCTGTCCGCTTT | 0.952 | 1.41 | 0.417 | 1.09 | -0.645 | 1.87 | -0.0611 | 0.529 | -0.911 | 0.0217
CAAACTAGGTCACAGAGGACAAAGTCCGTGCGTA | 4.82 | 3.84 | 1.45 | 2.96 | 0.637 | 5.52 | 9.51 | 7.79 | 5.58 | 7.51
ATATGTAGGTTAGGGTCATGCAGAAAGTAGGGAA | 4.77 | 4.14 | 0.926 | 4.29 | 1.21 | 5.74 | 7.7 | 6.66 | 4.91 | 6.3
CGAACTAGGTCACCAGGACAGTGAAGAGGTTGGA | 3.86 | 2.39 | -0.071 | 1.65 | -0.543 | 5.04 | 8.82 | 7 | 4.54 | 6.65
ATATGTGGGTTAGGGTCATTCAGAAAGTAGGGAA | 5.21 | 4.67 | 1.97 | 5.31 | 3.87 | 5.7 | 7.6 | 6.42 | 3.82 | 5.8
ATACGTAGGTTAGGGTCATTCAGAAAGTAGGGAA | 4.93 | 3.99 | 1.16 | 4.2 | 1.26 | 4.88 | 2.96 | 3.41 | 1.32 | 2.77
TAGCCTAGGTCATTCAGGGGTCAGTATAGAAAGC | 5.8 | 5.2 | 3.94 | 5.72 | 2.32 | 5.18 | 4.13 | 4.56 | 1.78 | 3.3
CAGCCTAGGTGAGGGCCAGTATAGGAGGAACGTT | -0.516 | -0.622 | -0.626 | -0.617 | -1.21 | -0.243 | 0.16 | -0.421 | -0.568 | -0.607
TTACCAAGGTGAAAGGTCGTTGAGGCACGCCTTG | 3.79 | 3.61 | 0.199 | 2.74 | -0.545 | 5.53 | 9.39 | 8.28 | 7.31 | 9.21
ATATGTAGGTAACATCCGGGTCATTCAGGCTATG | 1.82 | 2.79 | 0.798 | 2.48 | 0.596 | 4.36 | 5.15 | 4.17 | 1.8 | 3.15
CAATCTAGGTCACGAAAGGTCAAAGTCGAATGAC | 7.83 | 8.36 | 8 | 7.57 | 3.05 | 6.84 | 10.7 | 8.68 | 7.62 | 9.02
TCTAGCTGGTCAAAGGTCACACACTCGAAATGCG | 5.6 | 6.17 | 3.41 | 5.31 | 0.629 | 6.34 | 10.5 | 9.37 | 9.91 | 10.1
